# Reference: PubChem BioAssay
# Calls of active or inactive are those of the source.
# Tests used:
# [1] = small molecules captured by biotinylated probe aFSTL3 – biochemical, small-molecule microarray, fluorescence 635/667, stem cell growth factor project, primary screen (AID 1064); conditions: higher = more signal;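 note: measures binding of the biotinylated anti-FSTL3 antibody to printed compounds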
# [2] = binders from COS7 lysate, DM2A8 probe, primary screen, torsin A project, cell lysate, small-molecule microarray, fluorescence 635/667 (AID 1065); conditions: higher = more signal, COS7 lysate expressing mutant human TOR1A
# [3] = small molecules captured by biotinylated probe aFGF2 – biochemical, small-molecule microarray, fluorescence 635/667, stem cell growth factor project, primary screen (AID 1067); conditions: higher = more signal;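 note: measures binding of biotinylated aFGF2 protein to printed compounds on slides; z-score merges feature fluorescence and signal-to-noise across triplicate slides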
# [4] = small molecules captured by biotinylated probe aFGF10 – biochemical, small-molecule microarray, fluorescence 635/667, stem cell growth factor project, primary screen (AID 1071); conditions: higher = more signal;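 note: score merges 667 nm spot intensity and signal to noise from triplicate slides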
# [5] = target: Neurogenic locus notch homolog protein 2 (Homo sapiens) (UniProt Q04721); test: small molecules binding Notch2 protein – biochemical, small-molecule microarray, 635 nm fluorescence, stem cell growth factors, primary screen (AID 1073); conditions: higher = more signal
# [6] = target: Pro-neuregulin-1, membrane-bound isoform (Homo sapiens) (UniProt Q02297); test: small molecules binding neuregulin-1 protein – biochemical, small-molecule microarray, fluorescence 635/667, psychiatric disease protein project, primary screen (AID 1075); conditions: NRG1 binding, 635 nm fluorescence, higher = more signal;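 note: score combines 667 nm spot fluorescence with signal to noise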
# [7] = system: Neuregulin-1 EGF-like domain; test: small molecules binding NRG1 EGF domain – biochemical, small-molecule microarray, 635 nm fluorescence, primary screen (AID 1081); conditions: higher = more signal;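 note: binding of the protein to compounds printed on small-molecule microarray slides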
# [8] = FRG1 expression reporter modulators in myotubes – cell-based, C2C12 myotubes, firefly/Renilla luciferase, luminescence, FRG1 inhibition for FSHD, primary screen (AID 1084); conditions: FRG1 promoter luciferase, higher = more signal, called active from +8 up or from −8 down
# [9] = small molecules captured by biotinylated probe aFST – biochemical, small-molecule microarray, fluorescence 635/667, stem cell growth factor project, primary screen (AID 1086); conditions: higher = more signal;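 note: score merges 667 nm fluorescence with signal-to-noise of each printed compound spot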
# [10] = binders of probe aHhip on microarray, primary screen, stem cell growth factor project, biochemical, small-molecule microarray, fluorescence 635/667 (AID 1087); conditions: higher = more signal;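 note: score merges spot fluorescence at 667nm with spot signal to noise ratio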
# [11] = system: PRMT1 (protein arginine N-methyltransferase 1); test: small molecules binding arginine methyltransferase PRMT1 – biochemical, small-molecule microarray, 635 nm fluorescence, primary screen (AID 1088); conditions: higher = more signal;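 note: binding of Prmt1 protein to compounds spotted on small-molecule microarray slides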
# [12] = growth effects on S. cerevisiae YJM789 – YJM789 clinical isolate, OD600, 24 h, basal, primary screen (AID 1089); conditions: higher = more signal, called active from +8 up or from −8 down;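 note: growth of clinical yeast isolate S. cerevisiae YJM 789 seeded 1000 cells per well; test concentration not given here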
# [13] = S. pombe growth modifiers, basal conditions – strain 972, OD600, 24 h, no modulator, primary screen (AID 1090);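 note: basal condition with compound alone and no growth modifier present; test concentration not given here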; conditions: S. pombe 972 growth, higher = more signal, called active from +8 up or from −8 down
# [14] = budding yeast growth modifiers under rapamycin – strain BY4716, OD600, 96 h, primary screen (AID 1091); note: test concentration not given here; conditions: S. cerevisiae BY4716 + rapamycin, higher = more signal, called active from +8 up or from −8 down
# [15] = target: Torsin-1A-interacting protein 2 (Homo sapiens) (UniProt Q8NFQ8); test: small molecules binding lysate-expressed LULL1 – cell lysate, human LULL1 lysate, 635/667 nm fluorescence, primary screen (AID 1092); conditions: small-molecule microarray, hLULL1 lysate binding, 635 nm fluorescence; higher = more signal;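 note: probe is lysate of COS7 cells overexpressing human LULL1; score merges per-feature 667 nm fluorescence with signal-to-noise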
# [16] = optical density change of DRC41 E. coli – strain DRC41, OD650, 24 h, E. coli filamentation project, primary screen (AID 1093);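 note: MC1000 strain lacking acrAB efflux and sulA so SOS filamentation is blocked; test concentration not given here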; conditions: E. coli DRC41 growth, higher = more signal, called active from +8 up or from −8 down
# [17] = probe aLefty2 binding to arrayed compounds – biochemical, biotinylated probe, 635/667 nm fluorescence, primary screen (AID 1094); conditions: small-molecule microarray, higher = more signal;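 note: score merges spot fluorescence near 667 nm with spot signal-to-noise ratio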
# [18] = system: Noggin (protein binding on small-molecule microarray); test: small molecules binding Noggin protein – biochemical, 635/667 nm fluorescence, primary screen (AID 1095); conditions: 635 nm fluorescence, higher = more signal;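 note: score merges 667 nm feature fluorescence with signal to noise over triplicate slides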
# [19] = target: Neurogenic locus notch homolog protein 3 (Homo sapiens) (UniProt Q9UM47); test: small molecules binding NOTCH3 protein – biochemical, 635/667 nm fluorescence, primary screen (AID 1096); conditions: small-molecule microarray, 635 nm fluorescence, higher = more signal
# [20] = probe aEGFR binding to arrayed compounds – biochemical, biotinylated probe, 635/667 nm fluorescence, primary screen (AID 1097); conditions: small-molecule microarray, higher = more signal;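 note: probe is a biotinylated anti-EGFR antibody binding compounds printed on slides; score combines fluorescence near 667 nm and signal to noise of each spot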
# Sequence of Torsin-1A-interacting protein 2 (Homo sapiens) (Q8NFQ8 whole entry, looked up): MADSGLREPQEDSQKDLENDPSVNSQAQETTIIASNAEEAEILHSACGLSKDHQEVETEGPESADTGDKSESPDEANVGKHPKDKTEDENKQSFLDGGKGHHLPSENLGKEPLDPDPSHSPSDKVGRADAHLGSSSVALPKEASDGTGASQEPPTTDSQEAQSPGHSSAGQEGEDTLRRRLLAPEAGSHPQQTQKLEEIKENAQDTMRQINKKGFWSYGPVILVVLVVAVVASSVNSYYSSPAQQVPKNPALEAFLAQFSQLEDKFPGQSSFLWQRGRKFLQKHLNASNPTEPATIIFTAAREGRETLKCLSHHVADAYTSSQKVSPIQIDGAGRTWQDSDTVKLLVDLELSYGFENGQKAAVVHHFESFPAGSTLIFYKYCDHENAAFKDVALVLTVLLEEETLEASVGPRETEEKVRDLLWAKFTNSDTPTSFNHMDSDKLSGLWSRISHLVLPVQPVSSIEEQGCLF
# Sequence of Neurogenic locus notch homolog protein 3 (Homo sapiens) (Q9UM47 whole entry, looked up): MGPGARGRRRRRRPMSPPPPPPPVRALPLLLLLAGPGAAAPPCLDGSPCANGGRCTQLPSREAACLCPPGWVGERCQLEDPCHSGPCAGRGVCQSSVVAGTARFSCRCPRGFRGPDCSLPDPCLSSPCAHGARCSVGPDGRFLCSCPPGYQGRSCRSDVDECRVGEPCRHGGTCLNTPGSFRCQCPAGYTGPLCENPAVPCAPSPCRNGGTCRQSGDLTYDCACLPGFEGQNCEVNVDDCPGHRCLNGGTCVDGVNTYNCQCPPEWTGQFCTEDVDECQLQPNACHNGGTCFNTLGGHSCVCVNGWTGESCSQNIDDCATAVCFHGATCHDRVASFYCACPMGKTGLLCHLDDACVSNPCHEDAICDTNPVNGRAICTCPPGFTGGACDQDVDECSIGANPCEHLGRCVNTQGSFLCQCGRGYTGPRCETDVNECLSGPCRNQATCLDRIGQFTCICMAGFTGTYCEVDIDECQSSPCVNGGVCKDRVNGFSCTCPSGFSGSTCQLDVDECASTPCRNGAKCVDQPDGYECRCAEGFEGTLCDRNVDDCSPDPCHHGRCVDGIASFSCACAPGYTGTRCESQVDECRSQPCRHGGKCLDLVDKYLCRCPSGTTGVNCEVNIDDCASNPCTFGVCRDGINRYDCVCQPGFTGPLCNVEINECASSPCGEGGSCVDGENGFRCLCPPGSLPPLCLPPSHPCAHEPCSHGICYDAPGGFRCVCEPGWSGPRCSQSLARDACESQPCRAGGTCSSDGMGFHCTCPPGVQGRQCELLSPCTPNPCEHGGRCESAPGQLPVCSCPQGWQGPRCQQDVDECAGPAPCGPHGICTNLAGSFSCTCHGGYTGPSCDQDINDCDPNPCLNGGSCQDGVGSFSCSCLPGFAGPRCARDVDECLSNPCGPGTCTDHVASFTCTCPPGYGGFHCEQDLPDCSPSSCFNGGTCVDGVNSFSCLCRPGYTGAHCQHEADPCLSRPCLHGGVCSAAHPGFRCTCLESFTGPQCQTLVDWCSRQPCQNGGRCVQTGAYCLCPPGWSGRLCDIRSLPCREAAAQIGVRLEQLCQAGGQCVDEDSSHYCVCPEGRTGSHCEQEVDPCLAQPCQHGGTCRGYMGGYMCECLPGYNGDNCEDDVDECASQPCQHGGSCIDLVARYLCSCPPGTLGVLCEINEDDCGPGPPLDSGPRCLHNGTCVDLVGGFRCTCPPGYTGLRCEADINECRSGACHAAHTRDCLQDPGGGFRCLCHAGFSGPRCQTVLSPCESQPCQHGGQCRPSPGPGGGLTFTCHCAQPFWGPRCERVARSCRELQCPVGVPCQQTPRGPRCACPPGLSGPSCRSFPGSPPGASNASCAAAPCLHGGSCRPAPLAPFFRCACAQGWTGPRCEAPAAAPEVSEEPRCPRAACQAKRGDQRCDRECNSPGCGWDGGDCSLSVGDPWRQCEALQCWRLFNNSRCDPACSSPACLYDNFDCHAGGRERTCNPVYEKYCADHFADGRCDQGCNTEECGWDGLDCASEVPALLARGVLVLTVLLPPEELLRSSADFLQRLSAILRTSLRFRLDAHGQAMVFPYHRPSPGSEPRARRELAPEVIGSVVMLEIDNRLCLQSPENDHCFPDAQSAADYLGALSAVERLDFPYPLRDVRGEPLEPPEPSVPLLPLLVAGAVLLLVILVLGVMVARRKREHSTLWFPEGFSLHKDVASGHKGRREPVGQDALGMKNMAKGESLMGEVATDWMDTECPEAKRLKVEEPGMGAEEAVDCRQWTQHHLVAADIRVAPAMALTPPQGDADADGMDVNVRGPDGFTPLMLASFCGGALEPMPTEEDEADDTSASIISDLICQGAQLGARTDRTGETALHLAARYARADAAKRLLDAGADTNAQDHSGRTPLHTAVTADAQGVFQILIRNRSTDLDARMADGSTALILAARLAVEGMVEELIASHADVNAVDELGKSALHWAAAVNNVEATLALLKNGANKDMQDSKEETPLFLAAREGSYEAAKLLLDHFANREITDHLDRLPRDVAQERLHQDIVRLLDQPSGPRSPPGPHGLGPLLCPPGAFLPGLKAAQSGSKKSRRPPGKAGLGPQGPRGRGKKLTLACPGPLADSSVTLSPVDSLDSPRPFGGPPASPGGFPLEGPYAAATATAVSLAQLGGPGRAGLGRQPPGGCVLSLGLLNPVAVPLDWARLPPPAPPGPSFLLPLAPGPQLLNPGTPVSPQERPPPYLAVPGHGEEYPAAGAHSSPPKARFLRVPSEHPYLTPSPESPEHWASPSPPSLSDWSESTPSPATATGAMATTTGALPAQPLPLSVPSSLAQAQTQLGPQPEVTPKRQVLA
# Sequence of Pro-neuregulin-1, membrane-bound isoform (Homo sapiens) (Q02297 whole entry, looked up, the tested form may be a part, canonical isoform): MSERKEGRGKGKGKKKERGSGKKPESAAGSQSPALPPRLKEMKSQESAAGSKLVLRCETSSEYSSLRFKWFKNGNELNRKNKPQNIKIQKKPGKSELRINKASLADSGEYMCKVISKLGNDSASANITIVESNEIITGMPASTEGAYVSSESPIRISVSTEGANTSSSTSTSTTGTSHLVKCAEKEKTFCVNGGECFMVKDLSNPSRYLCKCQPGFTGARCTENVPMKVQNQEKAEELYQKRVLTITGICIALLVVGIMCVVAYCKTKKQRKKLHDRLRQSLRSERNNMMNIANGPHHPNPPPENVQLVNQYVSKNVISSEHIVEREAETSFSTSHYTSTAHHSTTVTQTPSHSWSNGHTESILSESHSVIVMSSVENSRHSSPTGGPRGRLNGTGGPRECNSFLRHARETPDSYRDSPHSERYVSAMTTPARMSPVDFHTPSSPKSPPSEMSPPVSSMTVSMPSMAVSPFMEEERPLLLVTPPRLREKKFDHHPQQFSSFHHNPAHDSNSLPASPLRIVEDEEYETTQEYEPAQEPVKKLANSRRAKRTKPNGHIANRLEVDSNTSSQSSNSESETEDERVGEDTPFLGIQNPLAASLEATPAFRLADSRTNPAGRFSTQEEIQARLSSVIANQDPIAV
Compound,composite z-score [1],composite z-score [2],composite z-score [3],composite z-score [4],composite z-score [5],composite z-score [6],composite z-score [7],z-score [8],composite z-score [9],composite z-score [10],composite z-score [11],z-score [12],z-score [13],z-score [14],composite z-score [15],z-score [16],composite z-score [17],composite z-score [18],composite z-score [19],composite z-score [20]
COC(=O)C1(CC(C)C)C=C2C(=C(C(C)C)C(=O)C2C)CN1 (stereo not given),0.901,-0.241,-0.0578,-0.589,-0.507,0.607,0.19,1.65 (inactive),0.315,-0.0603,-0.866,-0.166 (inactive),-0.0608 (inactive),1.08 (inactive),0.412,-0.844 (inactive),-0.0289,-1.29,-0.877,-0.103
COCCCNC(=O)[C@@H]1c2ccccc2C(=O)N(C2CCCCC2)[C@H]1c1ccc(CO)cc1,0.503,-0.763,-0.105,-0.564,-1.03,1.2,1.45,-0.108 (inactive),-0.341,-0.236,-0.158,-0.0916 (inactive),-0.769 (inactive),-0.285 (inactive),2.86,0.216 (inactive),-0.018,-0.597,-0.47,-0.257
CCCC=C(CCC)[C@@H](NC(=O)c1ccco1)c1ccc(C(=O)OC)cc1,0.0801,0.127,0.209,0.72,1.52,1.65,1.2,0.467 (inactive),0.594,-0.0507,0.997,1.06 (inactive),0.113 (inactive),2.22 (inactive),3.52,-0.868 (inactive),0.198,0.678,1.06,-0.15
CCCC[C@@H]1C[C@H]1[C@@H](NC(=O)Cc1ccccc1)c1ccc(Cl)cc1,0.409,0.469,0.428,0.671,1.63,1.72,1.19,-2.4 (inactive),1.46,-0.193,0.576,0.0911 (inactive),-1.16 (inactive),1.68 (inactive),3.14,-0.76 (inactive),0.105,1.34,1.03,0.218
COCC(=C=CC[C@@H](O)c1cccc(OCCO)c1)C[C@@H](O)COCc1ccccc1,0.506,1.35,0.0918,0.718,-0.157,2.11,0.974,-0.631 (inactive),1.96,-0.169,0.881,-1.56 (inactive),-1.53 (inactive),-0.592 (inactive),3.81,1.36 (inactive),0.217,0.748,0.0417,0.19
CCC[C@@H]1[C@@H](Sc2ccccc2)[C@@H](C(=O)O)[C@H](c2ccc(C)cc2)N1S(=O)(=O)c1ccc(C)cc1,-0.259,0.175,0.0213,0.894,1.67,1.15,1.34,-4.1 (inactive),1.11,-0.0618,1.56,-0.994 (inactive),0.674 (inactive),-0.698 (inactive),3.45,-0.131 (inactive),0.114,1.05,1.04,0.129
CC(C)C[C@@H]1NC(=O)[C@H]2C[C@@H](C(=O)NCCCCCNC(=O)CS)[C@@H](c3ccc(O)cc3)N2C1=O,-0.208,0.929,0.283,0.834,0.74,1,1.3,-0.232 (inactive),0.0724,-0.236,1.54,0.553 (inactive),-0.12 (inactive),0.871 (inactive),2.11,0.488 (inactive),-0.077,0.528,0.634,-0.0007
C=C(CCCC)C(=O)CC[C@H](OC(=O)c1cccnc1)c1ccc(CO)o1,-0.426,1.08,-0.0752,0.797,0.816,0.407,1.23,-0.0577 (inactive),0.606,-0.134,1.55,-0.697 (inactive),-0.176 (inactive),-0.036 (inactive),2.07,-0.0138 (inactive),0,1.47,1.13,0.045
N#Cc1ccc(C(O)C2C=CC3C(=O)NC(=O)C3N2Nc2ccccn2)cc1 (stereo not given),-0.0872,-0.013,-0.0692,0.311,0.905,1.41,0.511,-0.0581 (inactive),0.12,0.113,0.312,-1.4 (inactive),0.811 (inactive),-0.657 (inactive),1.4,-0.195 (inactive),-0.147,-0.14,-0.124,-0.0594
COC(=O)[C@]1(CO)N=C(c2ccc(OCCCO)cc2)O[C@@H]1c1ccccc1CN=[N+]=[N-],-0.0858,-0.132,-0.155,-0.546,-0.663,-0.12,1.16,1.7 (inactive),-0.144,-0.286,0.575,0.11 (inactive),0.44 (inactive),1.85 (inactive),0.852,0.628 (inactive),-0.0884,0.227,-0.318,-0.285
CC(C)CNC(=O)[C@@H]1c2ccccc2C(=O)N(C2Cc3ccccc3C2)[C@H]1c1ccc(CO)cc1,0.192,-0.372,-0.0737,0.261,-0.51,1.29,1.39,-1.56 (inactive),-0.316,-0.166,0.962,-0.226 (inactive),-0.59 (inactive),-0.434 (inactive),2.59,2.01 (inactive),0.159,-0.646,-0.145,-0.311
CCCCN1CC=CC23O[C@@H]4C=CCOC(=O)[C@@H]4[C@H]2C(=O)N(C(CO)C(C)C)[C@@H]3C1=O (stereo not given in full),0.0186,-0.438,-0.124,-0.275,-0.758,-0.397,-0.0125,0.353 (inactive),-0.288,-0.13,-0.453,-0.161 (inactive),-0.325 (inactive),0.752 (inactive),-1.06,-0.505 (inactive),-0.118,-0.319,-0.743,-0.217
CCC(CC)C(O)C1C=CC2C(=O)N(C)C(=O)C2N1N1CCCCC1 (stereo not given),0.104,0.816,0.121,0.837,1.31,1.83,1.23,0.855 (inactive),1.29,0.281,1.36,-0.059 (inactive),0.274 (inactive),-0.537 (inactive),3.42,-1.29 (inactive),0.0353,0.334,1.04,0.0142
CN1C=C(C(=O)OCCS(C)(=O)=O)C(C(=O)OCCS(C)(=O)=O)=CC(CCCO)=CC1c1ccc(CN2CCCC2)cc1 (stereo not given),0.316,0.156,0.0126,1.11,1.25,2.02,1.35,0.226 (inactive),1.65,0.0053,1.48,0.897 (inactive),-6.78 (inactive),-0.781 (inactive),3.06,0.0324 (inactive),0.383,0.845,0.984,0.273
COCCCNC(=O)[C@@]1(Sc2ccc(C)cc2)CC(=O)N(C2CCCCC2)[C@@H]1c1ccc(CO)cc1I,-0.364,0.657,0.0442,0.655,1.02,1.56,1.26,-3.63 (inactive),0.505,0.176,1.54,-1.9 (inactive),-0.128 (inactive),0.0267 (inactive),2.81,0.331 (inactive),-0.0333,0.451,1.04,0.0944
C=CCOC(=O)[C@H]1[C@@H]2C(=O)O[C@@H](c3ccccc3)[C@@H](c3ccccc3)N2[C@@H](c2ccc(OCCOC(=O)[C@H]3C[C@H]4C(=O)NCC(=O)N4[C@H]3c3ccc(O)cc3)cc2)[C@]12C(=O)Nc1ccc(I)cc12,-0.309,1.03,-0.0867,0.202,0.636,0.346,0.869,-1.35 (inactive),0.392,0.064,1.3,0.203 (inactive),0.629 (inactive),4.17 (inactive),0.871,0.47 (inactive),-0.148,0.895,0.672,-0.0531
CCCC=C(CCC)[C@@H](NS(=O)(=O)c1ccc(Cl)cc1)c1ccccc1,0.329,-0.558,0.106,-0.243,0.191,-0.223,-0.358,0.909 (inactive),-0.0037,0.0251,0.61,0.286 (inactive),0.319 (inactive),1.61 (inactive),1.1,-0.829 (inactive),-0.0916,-0.135,-0.682,-0.125
COC(=O)[C@@]1(Cc2ccccc2)[C@@H]2[C@@H](CC(=O)[C@H]2CC(=O)C(=O)N(C)C)CN1C(=O)c1ccccc1,0.186,-1,-0.169,0.281,1.19,1.89,1.21,1.1 (inactive),0.319,-0.0994,-0.476,1.02 (inactive),1.29 (inactive),0.633 (inactive),3.34,-0.2 (inactive),-0.0221,-0.505,-0.18,0.142
C=CCNC(=O)[C@@H]1[C@H]2C(=O)O[C@H](c3ccccc3)[C@H](c3ccccc3)N2[C@H](c2ccc(O)cc2)[C@@]12C(=O)Nc1ccc(C#CC3(O)CCCCCC3)cc12,-0.258,0.102,-0.1,0.434,0.469,0.606,0.979,0.273 (inactive),-0.0976,-0.0391,0.994,0.154 (inactive),0.0674 (inactive),0.0489 (inactive),1.57,-0.447 (inactive),-0.113,0.553,-0.0051,-0.013
COCCOC(=O)N1C(=O)[C@@]2(c3cc(C#CC4=CCCCC4)ccc31)[C@H](C(=O)N1CCc3cc(OC)c(OC)cc3C1)[C@H]1C(=O)O[C@H](c3ccccc3)[C@H](c3ccccc3)N1[C@@H]2c1ccc(O)cc1,-0.0908,0.271,0.0216,1.15,1.5,1.79,1.25,-0.514 (inactive),0.153,0.0515,1.5,1.68 (inactive),0.94 (inactive),2.7 (inactive),2.68,0.951 (inactive),1.08,0.552,1.16,0.657
